# PubChem BioAssay (NCI)
# “And” between values parts separate entries of the source, which are not always exact repeats. Identical values can stand only once. Compounds without any hit were thinned out: in the full panel of roughly 83,000, 20% have a hit.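 Cell lines were cultured in 96-well plates, exposed to a single compound concentration, and assessed for percent growth 48 hours later.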 The source made the active and inactive calls.
# Test system: HT29 colon
# Assay: NCI-60 one-dose screen, 48 h (100 = growth as untreated, 0 = no growth, -100 = all killed)
# Details: 10 µM
# Description: Growth inhibition of the HT29 human tumor cell line is measured as a screen for anti-cancer activity. Cells are grown in 96 well plates and exposed to the test compound for 48 hours. Compounds are tested at a single concentration, which is 10^-5 M for most compounds. The reported endpoint is percent growth (GI% or GIPRCNT), where numbers from 0 - 100% represent growth inhibition, and numbers from -100% - 0 represent cell death. For example, a value of 40 represents 60% growth inhibition. A value of 0 means no net growth occurred over the course of the experiment. A value of -40 indicates 40% of cells at the beginning of the experiment died by the end of the experiment. A value of -100 means all cells are dead at the end of the experiment.
# NCI-60 Human Tumor Cell Lines Screen was performed using the standard one-dose NCI protocol, which is described in more detail at https://dtp.cancer.gov/discovery_development/nci-60/default.htm.
# Compounds with GIPRCNT values below 10 were considered active. Activity score was based on GIPRCNT using the following formula: […]
# Score is 0 for GIPRCNT values of 100 or above, 50 for GIPRCNT values of 0, and 100 for GIPRCNT values of -100.
row,Compound,growth
1,S=c1nc[nH]c2nc[nH]c12,41.7% (inactive)

# Same assay, conditions: 10 µM unless noted
row,Compound,growth
1,Clc1ccc2sc(-c3ccccc3)nc2c1,95.1% (inactive)
2,COc1cc(C2c3cc4c(cc3C(OC(=O)C[n+]3ccccc3)C3COC(=O)C23)OCO4)cc(OC)c1OC (stereo not given),4.68% (active)
3,CCN(CC)C(CC(=O)c1ccccc1)C(=O)c1ccccc1 (stereo not given),95.1% (inactive)
4,O=[N+]([O-])c1ccc(N2CCN=N2)cc1,88.4% (inactive)
5,Nc1nc(=S)c2[nH]cnc2[nH]1,9.45% (active) and 8.24% (active)
6,O=C1c2ccccc2C(c2ccccc2)C1c1ccccc1 (stereo not given),98.9% (inactive)
7,Cc1ccc(NC(=S)N/C=C(\c2ccccc2)S(=O)Cc2ccccc2)c(C)c1 (stereo not given),108% (inactive)
8,COC(=O)c1nc(N)nc(C(=O)OC)c1C(=O)c1ccc(F)cc1,115% (inactive)
9,O=C1c2cccnc2-c2ncccc21,106% [100 µM] (inactive)
10,CCOP(C)(=O)/C(Cc1ccc(OC)c(OC)c1)=N\O (stereo not given),106% (inactive)
11,CNc1ccc(Cl)cc1S(=O)(=O)c1ccccc1[N+](=O)[O-],101% (inactive) and 106% (inactive)
12,CCN(CC)Cc1cc2[nH]c3c4ccc(Cl)cc4ncc3c2cc1OC,10.2% (inactive) and 9.65% (active)
13,N#Cc1c(N)nc2c(c(-c3ccc(Cl)cc3)nn2-c2ccccc2)c1C#N,106% [100 µM] (inactive)
14,C(=N\OCCc1ccccc1)/c1ccccn1,112% (inactive) and 97.7% (inactive)
15,CCOC(=O)NC(N)=O,99.9% (inactive) and 106% (inactive)
16,CC(=O)c1cc2ccccc2o1,95.4% (inactive)
17,O=C(NC(CSSCC(NC(=O)OCc1ccccc1)C(=O)O)C(=O)O)OCc1ccccc1 (stereo not given),92.7% (inactive) and 96% (inactive)
18,CCC/C(=N/NC(N)=O)c1ccco1,93.7% (inactive)
19,N=C(N)N1CCc2ccccc2C1,102% (inactive) and 105% (inactive)

row,Compound,growth
1,COc1ccc(/C=N/Nc2nc3ccccc3s2)cc1,92.3% (inactive)
2,O=C(O)C#Cc1ccc(Cl)cc1,98.1% (inactive)
3,c1ccc2c[n+](Cc3ccc4ccccc4n3)ccc2c1,57.2% (inactive)
4,CN(C=O)c1ccccc1,99.9% (inactive)
5,O=C1Cc2ccccc2C(=O)N1,88.9% (inactive)
6,CCNCc1ccccc1,98.8% (inactive)
7,Clc1ccc2c(c1)N(C1CCCN(Cc3ccccc3)C1)c1ccccc1S2 (stereo not given),76.7% (inactive)
8,COCCNC(C)=O,108% (inactive)
9,N#CC1c2ccccc2C=CN1C(=O)c1ccccc1 (stereo not given),112% (inactive) and 107% (inactive)
10,CN(C)C(=S)N(C)C,95.6% (inactive)
11,NCCCCCC(=O)O,100% (inactive) [middle of 4 runs]
12,COc1cc(Cl)ccc1C,27.1% (inactive)
13,O=C(Nc1ccccc1)OCC(CN1CCCCC1)OC(=O)Nc1ccccc1 (stereo not given),69.6% (inactive) and 87.2% (inactive)
14,COc1ccc(CCl)c(C)c1OC,102% (inactive)
15,O=[N+]([O-])c1ccc(NC(c2ccccc2)c2ccc3cccnc3c2O)cc1 (stereo not given),26% (inactive)
16,COCCCNC1=C(C#N)C(=O)NC(c2cccs2)S1 (stereo not given),99.9% (inactive)
17,Cn1c(N)c(N=O)c(=O)n(C)c1=O,111% (inactive) and 90.2% (inactive)
18,OCCS,97% (inactive)
19,Oc1cccnc1CN1CCOCC1,97.7% (inactive) and 106% (inactive)

# Same assay, conditions: 50 µM
row,Compound,growth
1,S=c1nc[nH]c2nc[nH]c12,14.3% (inactive)
